Screening results deposited in PubChem BioAssay by several laboratories.
SARS 3CLpro inh: SARS-CoV 3CLpro protease inhibition; 290,000 tested, 0.14% active; recombinant SARS-CoV 3CLpro, quenched FRET peptide cleavage; inhibition, % at 6 µM; P0C6X7; in the data active = inhibition above about 12%
Autofluor counter: flagged as autofluorescent in microsphere protease counterscreen; AID 624483; fluorescence intensity (test concentration not listed); 360,000 tested, 3.1% active; compound autofluorescence counterscreen, microsphere flow cytometry; stronger effect = higher value; in the data active = fluorescence intensity above about 16000; inconclusive = no clear call, values can overlap the other calls
Anthrax LF prot: anthrax lethal factor protease inhibition. P15917. 360,000 tested, 0.12% active. inhibition, % at 10 µM. multiplex microsphere protease cleavage assay, LF. AID 588501; also: plate controls were buffer without enzyme for full effect and enzyme alone for no effect
BoNT-F LC inh: BoNT F light chain protease inhibition. Multiplex microsphere protease cleavage assay, flow cytometry. 360,000 tested, 0.22% active. inhibition, % at 10 µM; in the data active = inhibition above about 35%, passing the limit was not always enough; inconclusive = no clear call, values can overlap the other calls; also: plate controls were buffer without enzyme for full effect and enzyme alone for no effect
BoNT-A LC inh2: blocks Botulinum neurotoxin A light chain protease | multiplex microsphere protease substrate cleavage, flow cytometry | AID 588499 | inhibition, % at 10 µM | 360,000 tested, 0.17% active; also: plate controls were buffer without enzyme for full effect and enzyme alone for no effect
* marks the source's active call; other numbers are inactive results; ? = inconclusive; nt = no result given. This is a sample that favours compounds with a hit; in the whole collection about 3.5% have one here. Rule as the data show it, unless noted: active = inhibition above about 30%; inconclusive = no clear call, values can overlap the other calls; inactive = below that.

SMILES	SARS 3CLpro inh	Autofluor counter	Anthrax LF prot	BoNT-F LC inh	BoNT-A LC inh2
COc1ccc(S(=O)(=O)CCC(=O)Nc2c(C)n(C)n(-c3ccccc3)c2=O)cc1	-1	2159	1	8	0
c1csc(CNc2ncnc3sccc23)c1	-8	10332	4	-4	-1
Cc1cc(C)nc(SCC(=O)Nc2ncc3c(n2)CC(C)(C)CC3=O)n1	2	20783*	0	-3	-1
Cc1c(NC(=O)Nc2ccccc2)c(=O)n(-c2ccccc2)n1C	-8	4277	-7	10	2
O=C(N/N=C/c1ccccc1Cl)c1cccc(F)c1	5	16940*	-3	-4	-3
CCOC(=O)c1cnc(-n2nc(C)cc2C)nc1NC1CCCC1	8	3914	19	?	1
COc1ccc(C(=O)CSc2nnc(-c3cc4ccccc4cc3O)n2Cc2ccco2)cc1	1	23275*	-4	-6	-1
Nc1nc(CSc2ccc(Cl)cc2)nc(N2CCCCC2)n1	3	4322	-2	-1	0
C1=C(CCNCc2ccccc2)CCCC1	-5	23029*	-2	-5	?
N#Cc1ccsc1NC(=O)CN1CCN(c2ccccn2)CC1	1	2614	-1	-9	0
CCOc1cc(/C=N/NC(=O)c2ccncc2)ccc1OS(C)(=O)=O	2	2017	-1	-8	0
Cc1ccc(NC(=O)c2ccc(S(=O)(=O)N3CCC(C)CC3)cc2)cc1	2	20894*	0	-4	-3
CCOC(=O)c1ccc(NC(=O)CC2C(=O)N(c3cccc(OC)c3)C(=O)N2CCOC)cc1 (centres undefined)	6	5352	-1	-1	0
CCSc1nnc(-c2ccc(S(=O)(=O)NCc3cccs3)cc2)o1	-1	20964*	-2	-4	-1
CCc1nc(N2CCN(C(C)=O)CC2)c2c3c(sc2n1)CC(C(C)(C)C)CC3 (centres undefined)	0	4048	3	33	-2
COc1cc(OC)c(OC)cc1CN(C)C(c1ccccc1)c1nnnn1-c1ccccc1C (centres undefined)	2	2405	-1	-11	0
CN(C)CCCNS(=O)(=O)c1cc(Cl)ccc1Cl	-5	20853*	0	-3	?
Cc1cc(C)c(NC(=O)CCCN2CCN(C)CC2)c(C)c1	1	5051	-3	-17	0
O=c1nc2ccccc2c2n1CC(CN1CCN(c3ccc(F)cc3)CC1)N2 (centres undefined)	5	2809	-2	7	1
Nc1c(C(=O)NCc2ccccc2)nnn1Cc1ccccc1	0	4719	-13	-11	-2
COc1ccc(/C(N)=N/OC(=O)CSc2ccc(C)cc2)cc1OC	6	8261	0	-8	0
COc1ccc(N2CCN(C(=O)CSc3nnc4c(C)cc5ccc(C)c(C)c5n34)CC2)cc1	4	21530*	-2	-6	-6
COc1ccc(COC(=O)Nc2c(SC)nsc2SC)cc1	4	4213	-2	-5	-1
COc1ccc(Br)cc1CN1CCN(S(=O)(=O)Cc2ccccc2)CC1	8	4123	0	2	1
Cc1cc(=O)[nH]c2c1c(C)nn2C1CCCC1	-1	18691*	-8	5	5
SMILES	SARS 3CLpro inh	Autofluor counter	Anthrax LF prot	BoNT-F LC inh	BoNT-A LC inh2
Cn1c(=O)[nH]c(=O)c2c1nc(OC(=O)c1ccccc1)n2CC(O)COc1ccc(F)cc1 (centres undefined)	-1	16708*	1	-4	-1
O=c1c2ccccc2sn1-c1cc(S(=O)(=O)N2CCOCC2)ccc1N1CCCC1	-2	20573*	-8	3	?
Cc1oc2c(c1C(=O)c1ccc(Cl)cc1)C(=O)C(=O)c1ccccc1-2	2	1961	21	13	30*
O=C(CCc1ccccc1)NCCCN1CCOCC1	-7	3514	-1	8	1
CCOC(=O)c1nnn(-c2ccccc2)c1C	4	24310*	-1	-7	?
COCCCNC(=O)Cn1cc(C(C)=O)c2ccccc21	7	20880*	-1	-5	-3
CC1=NN(C(=O)c2cccc(Cn3nc(C)c([N+](=O)[O-])c3C)c2)C(O)(C(F)(F)F)C1 (centres undefined)	1	24994*	0	-7	-4
CCOc1cc(C(=S)N2CCCC2)ccc1OC	-3	3437	6	7	-1
COC(=O)COc1ccc(S(=O)(=O)Nc2cc(OC)ccc2OC)cc1	1	nt	nt	nt	nt
CC(C)CNC(=O)COC(=O)c1c2c(nc3ccccc13)/C(=C/c1cccs1)CC2	6	8338	24	18	31*
Cc1ccccc1CSCCNS(C)(=O)=O	-1	17003*	-4	-2	-2
O=C(Nc1ccc(Cl)cc1)C(c1ccccc1)N(CCO)CCO (centres undefined)	0	20747*	-3	-6	-4
COc1ccc(NC(=O)c2cc3n(n2)C(C(F)(F)F)CC(c2ccc(OC)cc2)N3)cc1 (centres undefined)	-6	7737	-2	3	0
c1ccc(-c2nc(NCc3ccco3)c3oc4ccccc4c3n2)cc1	-8	22249*	-4	2	?
CCOc1ccc(NC(=O)COC(=O)Cn2cnnn2)cc1OCC	4	23264*	-1	-3	0
COc1ccc(C(=O)N2c3ccc(F)cc3CCC2C)cc1OC (centres undefined)	-4	3179	1	6	1
CC1=C(C(=O)OCC(C)C)C(c2ccsc2)NC(=O)N1 (centres undefined)	1	16729*	-5	-3	0
O=C1CCCN1CN(C(=O)c1ccccc1)c1ccc(F)cc1	2	nt	nt	nt	nt
O=C(N/N=C/c1ccc(O)cc1)c1cc(-c2ccc3c(c2)OCO3)n[nH]1	-1	9211	-4	0	0
O=C(NCCN1CCOCC1)c1cc(-c2ccc(Cl)cc2)on1	-3	17467*	-3	-5	?
COc1ccc(N(CCC(=O)O)S(=O)(=O)c2ccc(C)cc2C)cc1	-2	4116	-4	-3	0
Cc1ccc(-c2cc(C(=O)N3CCc4ccccc4C3)[nH]n2)cc1C	-3	4383	-1	-3	1
CCOc1ccccc1NC(=O)Nc1cccc(C(C)=O)c1	1	23270*	-1	0	0
CCCCCOC(=O)CSc1n[nH]c(=O)[nH]c1=O	-5	22105*	2	4	2
COCCCNC1=C(C#N)C(=O)NC(c2cccs2)S1 (centres undefined)	nt	3447	4	2	0
Cc1ccc(NS(=O)(=O)c2ccc(C(=O)NCc3ccccn3)cc2)cc1	-1	6050	-2	2	1
O=C(CCNS(=O)(=O)c1ccc(Cl)cc1)NCc1cccnc1	3	23127*	-3	-1	-1
Cc1ccc(N=c2c([N+](=O)[O-])nn(-c3ccccc3)n2O)c(C)c1	1	17460*	-2	-5	-4
C=CCNC(=S)Nc1ccccc1	0	9515	-5	0	1
COc1ccc(N2CCN(C(=O)c3csc4ccccc34)CC2)cc1	-2	16323*	-3	-4	-1
